# Screens (PubChem)
# CHX counter = Cycloheximide Counterscreen for Small Molecule Inhibitors of Shiga Toxin. max response, %. actives 12% (n = 300,000). cell reporter, cycloheximide protein synthesis inhibition counterscreen; in the data active = max response mostly above about 13%, no sharp cut-off; inactive = mostly below about 14%; also: read at 38.3 µM for the half of the compounds with a filed dose; 0% is about no effect
# Pf growth 48h = Primary qHTS for delayed death inhibitors of the malarial parasite plastid, 48 hour incubation | P. falciparum luciferase growth in erythrocytes, 48 h | Potency, µM (highest dose often 28.7 µM), for the others: at the highest dose activity change, negative = inhibition, actives largely listed as inhibitors | actives 5.9% (n = 310,000) | AID 504832, 2011; also: potency is read from the fitted curve at half-maximal effect; % is scaled to controls: 0 for no effect and ±100 for the full control effect
#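 Erythrocytes infected with P. falciparum carrying an integrated firefly luciferase reporter (2% hematocrit, 0.1% parasitemia final) were exposed to compounds in RPMI 1640 with 0.5% Albumax at 37 C, 5% CO2. Growth inhibition was scored as reduced luminescence.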
# Pf growth 96h = Primary qHTS for delayed death inhibitors of the malarial parasite plastid, 96 hour incubation; AID 504834, 2011; actives 6.9% (n = 320,000); P. falciparum luciferase reporter growth, 96 h; Potency, µM (series often up to 28.7 µM), for the others: at the highest dose activity change, negative = inhibition, hits mostly inhibitors; also: potency is read from the fitted curve at half-maximal effect; % is scaled to controls: 0 for no effect and ±100 for the full control effect
#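 Erythrocytes infected with luciferase-expressing P. falciparum were dispensed at 2% hematocrit and 0.05% parasitemia (final), then incubated with compounds 96 hours at 37 C in 5% CO2. Luminescence after detection reagent addition reported growth.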
# Shiga toxin inh = A qHTS for Small Molecule Inhibitors of Shiga Toxin. Vero cells, Shiga toxin protein synthesis inhibition reporter. inhibition, % at 38.7 µM. AID 2315, 2010. actives 9.2% (n = 290,000); in the data active = inhibition mostly above about 28%, no sharp cut-off; inactive = mostly below about 43%; also: 0% is about no effect
# * marks the source's active call; other numbers are inactive results; ? = inconclusive; · = no result given; ! = not confirmed by another sample; [ ] = another dose, or the depositor's remark. Sampled rows, rich in hits. Any-hit rate of the full collection: about 21%. Unless noted, calls follow the shape of the dose curve; as a rule, active = well fitted inhibition curve with a large enough effect; inconclusive = small, poorly fitted or top-dose-only effect, or another doubt; inactive = no such curve, though single readings can be large or run the other way.
SMILES,CHX counter,Pf growth 48h,Pf growth 96h,Shiga toxin inh
CCN1CCN(Cc2ccc(NC(=O)c3ccc(C)c(NC(=O)c4csc(-c5ccncc5)n4)c3)cc2C(F)(F)F)CC1,-10.5,1.65µM*,0.928µM*,5.2
O=C(NCC(O)COc1ccc([N+](=O)[O-])cc1)Nc1ccccc1 (stereo unspecified),30.0*,-2.2%,-16.8%,34.1*
CCCCCc1cc(=O)oc2c(C(CCN3CCCC(C)C3)c3ccc4c(c3)OCO4)c(OC)cc(OC)c12 (stereo unspecified),-1.9,7.38µM*,4.15µM*,-7.3
CN(Cc1ccccc1)S(=O)(=O)c1ccc2[nH]c(=O)ccc2c1,-2.0,7.4%,14.7µM*,-7.9
O=C(Cc1ccccc1)Nc1sc2c(c1C(=O)Nc1ccc(Cl)cc1)CCCC2,31.4*!,·,·,37.8
Cc1nn2c(nc(N3CCOCC3)c3ccccc32)c1C=C(C#N)C#N,-5.2,5.7%,23.4%,11.1
O=c1[nH]c2ccccc2nc1/C=C(\O)C(F)F,6.3,?,?,31.0
CCCCNc1c(-c2ccc(OC)c(SC3CCCCC3)c2)nc2cc(C)ccn12,·,9.28µM*,?,·
COC(=O)c1scc(C)c1NC(=O)c1ccccc1F,16.2,7.2%,12.6%,14.3
O=S(=O)(Nc1ccc(S(=O)(=O)N2CCCCCC2)cc1)c1cccs1,-4.7,·,?,-4.4
O=C(O)[C@H]1C[C@@H](CP(=O)(O)O)CCN1,4.4,-4.9%,0.9%,-7.8
O=C(CSc1nc2ccccc2[nH]1)Nc1nc(-c2ccc(Br)cc2)cs1,9.9,?,0.0%,18.4
Clc1ncnc2scc(C3COc4ccccc4O3)c12 (stereo unspecified),6.7,2.94µM*,2.62µM*,21.1
Cc1ccc(NC(=O)CSc2nnc(Cc3ccccc3)o2)c(C)c1,-3.7,?,0.0%,-2.4
O=C(CC1C(=O)NCCN1Cc1c(F)cccc1Cl)NCCCOc1cccnc1 (stereo unspecified),7.9,-15.8%,14.7µM*,-2.9
CN(CC(=O)NCC1CCCCC1)CC(=O)Nc1ccc(F)cc1,·,?,-10.0%,·
COCCCNC(=O)C1=CCN(S(=O)(=O)c2ccc(C)cc2)CC1,-3.2,6.2%,?,-12.4
O=c1[nH]c(SCc2ccc(Cl)cc2)nc2ccsc12,44.3*,489.8%,227.2%,61.8*
COc1ccc2nc(NC(=O)CS(=O)(=O)Cc3ccccc3)sc2c1,2.9,20.3%,-25.6%,-2.2
CC(C)OC(=O)c1cn(Cc2c(F)cccc2F)c2sc(-c3ccc(NC(=O)C(C)C)cc3)c(CN(C)Cc3ccccc3)c2c1=O,6.6,·,·,-5.4
Cc1ccccc1C(=O)c1cccn1CC(=O)NCc1cccc(Cl)c1,50.2*,13.1%,7.3%,42.2*
O=C(CN1CCN(S(=O)(=O)c2ccccc2)CC1)N1CCCCC1,·,-3.3%,?,·
N/C(=N\OC(=O)c1ccc2ccccc2c1)c1ccccn1,-1.2,-18.9%,59.9%,6.3
OCCc1c[nH]c2ccc(OCc3ccccc3)cc12,-3.5,0.0%,-6.2%,17.6
COc1cccc(-n2ccnc2SCC(=O)N2CCc3ccccc32)c1,-1.4,-3.0%,88.5%,-4.4
SMILES,CHX counter,Pf growth 48h,Pf growth 96h,Shiga toxin inh
COC(=O)CC(=O)CSc1nc2c(cc1C#N)CCC2,18.0*,37.0%,·,54.5*
COc1cccc(Nc2nc(-c3sc(NC(=O)c4ccco4)nc3C)cs2)c1,6.6,?,13.1µM*,34.3
Cc1ccccc1OCCC(=O)Nc1cc(S(=O)(=O)N2CCOCC2)ccc1OC(C)C,0.3,14.7µM*,13.1µM*,-10.4
COC(=O)c1ccc(COC(=O)c2cccnc2Cl)cc1,37.2*,47.5%,71.5%,96.9
O=C(c1cccc(Cl)c1)c1nn(-c2ccccc2)c(=O)cc1C(F)(F)F,-2.1,?,13.1µM*,19.7
O=S(=O)(NC1CC(NS(=O)(=O)OCC(Cl)(Cl)Cl)C2CCCCC12)OCC(Cl)(Cl)Cl (stereo unspecified),-1.5,10.3%,?,-8.0
COc1ccc(CCC(=O)Nc2cccc(Cl)c2)cc1,9.0,-8.0%,-31.3%,17.8
Cc1nc2ccc(NC(=O)c3cccc(S(=O)(=O)N4CC(C)OC(C)C4)c3)cc2s1 (stereo unspecified),-1.3,·,8.28µM*,-8.7
CCCc1cc(=O)[nH]c(SCCCCN2C(=O)c3ccccc3C2=O)n1,4.6,11.4%,33.4%[5.75 µM],10.4
COC(=O)/C(C#N)=C\c1c(OC)[nH]c2ccccc12,0.9,-10.3%,30.8%,-3.4
CC(C)c1ccc(C(=O)NN2CCOCC2)cc1,-1.5,-24.9%,-17.7%,-20.4
